Data on 63 compounds can be found in PubChem BioAssay AID2315 (National Center for Advancing Translational Sciences (NCATS), 2010).

Hit rate of the full screen: of about 290,000 compounds, about 27,000 (9.3%) were called active. Cut-off read from the data, not from the text of the source: active = inhibition mostly above about 28% (no sharp cut-off); inactive = mostly below about 43%. The list comes from a sample in which actives are over-represented; it also holds similar structures and randomly drawn compounds.

The test is described as follows: A qHTS for Small Molecule Inhibitors of Shiga Toxin. Note: 0% is about no effect. Conditions: Vero cells, Shiga toxin protein synthesis inhibition reporter; at 38.7 µM, stronger effect = higher value.
`Cc1nc(C(=O)NCc2ccccc2)sc1C1(C)CC(c2cccnc2)=NO1` (stereo not drawn): the inhibition is -4.88% (inactive). To `COc1ccc(C(=S)Nc2ccccc2)cc1` belongs 62.5% (active). The same measure for `CCCc1c(C(=O)N/N=C(\C)CCc2ccc(OC)cc2)nnn1-c1nonc1N`: -11% (inactive); for `O=C1CCC(C(=O)N2CCCCO2)CN1Cc1cccc(C(F)(F)F)c1` (stereo not drawn): 29.5% (inactive); for `O=C(O)C1CCC(CNS(=O)(=O)c2ccc(Br)cc2)CC1` (stereo not drawn): -6.36% (inactive). As for `O=C(NC(=S)N1CCCCC1c1cccnc1)c1ccccc1` (stereo not drawn), the inhibition was 3.14% (inactive).

Turning to `NS(=O)(=O)c1cccc(NC(=O)CC23CC4CC(CC(Br)(C4)C2)C3)c1`, the inhibition is -9.01% (inactive). Consider `Cc1nc(-c2ccc(Cl)cc2)sc1C(=O)CBr`, for which the inhibition was 52.5% (active). The same measure for `CN1CCN(C(=O)CCc2nc(-c3ccc(Cl)cc3)no2)CC1`: 42.8% (inactive). With `COc1ccc2ccccc2c1/C=N/NC(=O)c1cc(C)[nH]n1`, the inhibition was 7.72% (inactive). Take `O=C(N/N=C/c1ccccn1)C12CC3CC(CC(C3)C1)C2`: the inhibition is 0% (active). On to `O=C(Nc1cccc2ccccc12)N1CCN(Cc2ccc3c(c2)OCO3)CC1`, for which the inhibition is -3.81% (inactive).

For the compound `NC(=O)C1CCN(CC(O)CSc2ccc(F)cc2)CC1` (stereo not drawn), the inhibition was 2.41% (inactive). With `Nc1ccccc1C(=O)NC1CCCCNC1=O` (stereo not drawn), the inhibition is 2.5% (inactive).

For `O=C(Nc1ccncc1)c1ccc([N+](=O)[O-])cc1Cl`, the inhibition was -1.95% (inactive). To `O=C(c1cccs1)N(C(=O)c1cccs1)c1ccccn1` belongs 39.7% (inactive); to `O=C(NC(=S)Nc1ccc(Cl)cc1Cl)C1CC1`, 97.9% (active); to `O=c1c2c(nc3cc(-c4cccc(Cl)c4)[nH]n13)CCCC2`, 59.1% (active). With `O=C(CC(=O)N/N=C\c1ccc(F)cc1)NCCc1ccccc1`, the inhibition is 10.7% (inactive). As to `CC(=O)N1c2ccc(S(=O)(=O)N3CCC(C(=O)NC4CCCC(C)C4C)CC3)cc2CC1C` (stereo not drawn), the inhibition is -3.25% (inactive).

For the compound `O=C1C[C@@H](c2ccc3ccccc3c2)N1S(=O)(=O)c1ccccc1[N+](=O)[O-]`, the inhibition was -7.61% (inactive). With `COC(=O)CN1C(=O)[C@H]2[C@@H](/C=C/c3ccccc3)N3C(=O)CN(CC4CC4)C(=O)[C@@]3(Cc3ccccc3)[C@H]2C1=O`, the inhibition was -11.8% (inactive). On to `Cc1cnc(CN(C)C(=O)C2CCC(=O)N(CCc3cccc(F)c3)C2)[nH]1` (stereo not drawn), for which the inhibition is -1.92% (inactive). For `C=CCSc1nsc(NC(=O)Nc2cccc(C(C)=O)c2)n1`, the inhibition is 22.6% (inactive). The same measure for `COc1cccc(C(=O)NCCSc2ccc(Br)cc2)c1`: 0.537% (inactive). To `Cc1cc(C(=O)NC2CC(C)(C)Cc3c2cnn3-c2ccccc2)n[nH]1` (stereo not drawn) belongs -14.3% (inactive); to `CC(=O)Nc1ccc(S(=O)(=O)NC2(C(F)(F)F)C(=O)Nc3c2c(=O)[nH]c(=O)n3Cc2ccccc2)cc1` (stereo not drawn), -2.93% (inactive); to `COc1ccc(C2=Nn3c(nnc3-c3ccccc3O)SC2)cc1`, 42.8% (active). With `COc1ccc(NS(=O)(=O)c2cccc3nsnc23)cc1Cl`, the inhibition was -3.74% (inactive). The same measure for `CCn1c(SCCC(C)C)nnc1-c1c[nH]c2ccccc12`: -3.59% (inactive); for `Cc1csc(NC(=O)CSc2nc(=O)cc(N)n2-c2ccc(F)cc2)n1`: -2.89% (inactive); for `Cc1cc(NC(=O)Nc2ccc(Cl)cc2)n(-c2ccccc2)n1`: 15.7% (inactive). `COc1ccc(C)cc1N(CC(=O)N1CCCC1)S(=O)(=O)c1ccccc1`: the inhibition is 8.24% (inactive). The same measure for `COc1ccc(N2CC(C(=O)N[C@@H](C)C(=O)N3CCCCC3)CC2=O)cc1` (stereo partly drawn): -4.4% (inactive). As to `CCCc1ccc(OCC(=O)NNC(=S)NC(=O)c2ccco2)cc1`, the inhibition was -7.48% (inactive). Take `CC(C)CC(O)C1CCN(C(=O)CCc2nnc(-c3ccc4c(c3)OCO4)o2)CC1` (stereo not drawn): the inhibition is -6.93% (inactive). For the compound `COc1cc(NC(=O)C2CC(c3ccccc3O)=NO2)c(OC)cc1Cl` (stereo not drawn), the inhibition was -12.3% (inactive). As to `COc1cccc2cc(C(=O)NCc3ccc(C)cc3)c(=N)oc12`, the inhibition is 15.9% (inactive). For `COc1ccc(C(=O)NCCn2nc(C)cc2C)cc1OC1CCN(C(C)=O)CC1`, the inhibition is -11.5% (inactive). With `CCC(=O)Nc1ccc2c(c1)nc(CCN1CCN(c3ccccn3)CC1)n2C`, the inhibition was -4.67% (inactive). To `O=C(Nc1ccccc1)c1cc2ccccc2[nH]1` belongs 116% (active); to `CSCCC(NS(=O)(=O)c1ccc(C)cc1)C(=O)N1CCCC1` (stereo not drawn), -8.89% (inactive); to `CSCc1nnc(NC(=O)c2ccc(S(=O)(=O)N3CCCCC3C)cc2)o1` (stereo not drawn), -11% (inactive). Take `CC(C)(C)c1ccc(/C=C/C(=O)Nc2ncccn2)cc1`: the inhibition was -4.53% (active).

Take `COc1cccc(C(=O)Nc2nnc(S(=O)(=O)N(C)c3ccccc3)s2)c1`: the inhibition is 3.08% (inactive). As for `Cc1ccccc1NC(=S)NC(=O)Cc1ccc(Cl)cc1`, the inhibition was -4.05% (inactive). The same measure for `CNC(=O)N1c2ccccc2C=Cc2ccccc21`: -6.09% (inactive); for `O=C1CCN(Cc2ccccc2)CCN1[C@H](CSc1ccccc1)c1ccccc1`: 11% (inactive). On to `CCN1CCN(CCNC(=O)c2ccc3c(c2)NC(=O)/C(=C\c2ccc(OC)c(OC)c2)S3)CC1`, for which the inhibition was -8.25% (inactive).

On to `COc1ccccc1N(CC(=O)NC1CCCC1)C(=O)C1(C)CC(=O)N=C2C=CC(C)=CN21` (stereo not drawn), for which the inhibition was -13.3% (inactive). With `CC(=O)Nc1ccc(C(=O)/C=C/c2ccc[nH]2)cc1`, the inhibition was 77.1% (active). `COc1cccc(CNC(=O)CCCC(=O)Nc2cccc([N+](=O)[O-])c2)c1`: the inhibition was -12.3% (inactive). On to `COc1ccc(/C=N/NC(=O)c2ccc(Cl)cc2)cc1COC(C)=O`, for which the inhibition was -2.77% (inactive). Regarding `Cc1ccc(S(=O)(=O)N(C)c2nc3ccccc3n3c(C(C)C)nnc23)cc1`, the inhibition was 13.3% (inactive).

Take `Cc1nc(N2CCN(c3ccccn3)CC2)c2c(C)c(C(=O)Nc3ccc(F)cc3)sc2n1`: the inhibition was -7.13% (inactive).

With `COc1ccccc1NC(=O)N1CCCC1C(=O)NCc1cccs1` (stereo not drawn), the inhibition was -1.36% (inactive).

Regarding `CCCCn1c(N)c(N(CCOC)C(=O)c2oc3ccc(OC)cc3c2C)c(=O)[nH]c1=O`, the inhibition was -5% (inactive).

With `CC(C)CCC(C)NC(=O)c1ccc2nccnc2c1` (stereo not drawn), the inhibition was 95.5% (active). The same measure for `CCc1ccccc1N(CC(=O)NCC1CCCO1)C(=O)CCC(=O)Nc1nccs1` (stereo not drawn): -6.86% (inactive).

Regarding `O=C(OCc1nc2ccccc2[nH]1)C1CCCCC1`, the inhibition is 29.7% (active). For `S=C(Nc1cccc(Cl)c1)Nc1ccc2c(c1)OCCO2`, the inhibition is 61.2% (active). Turning to `O=C(Cc1cccc2ccccc12)NCCC1=CCCCC1`, the inhibition is -13.5% (inactive). In the case of `Cc1cc(O)cc(O)c1C(=O)Cc1cnn(-c2ccccc2)c1`, the inhibition was 52.3% (inactive).
